Out of some 360,000 compounds screened, about 320 (0.089%) were called active. The list comes from a sample in which actives are over-represented; it also holds similar structures and randomly drawn compounds. A number with no mark means an inactive call. Cut-off read from the data, not from the text of the source: active = activation above about 19% (passing the limit was not always enough); inactive = the rest.

The results in this text go back to PubChem BioAssay AID588819 (The Scripps Research Institute Molecular Screening Center, 2011).

For the test, the target named is Muscarinic acetylcholine receptor M1 (Homo sapiens) (UniProt P11229). The test can be described thus: CHRM1 PAMs potentiating acetylcholine calcium signal – CHO-K1 cells, Fluo-8 calcium fluorescence, 1536-well, primary screen (AID 588819). The following applies: CHO-K1 hM1, Fluo-8 calcium fluorescence, ACh EC20; at 3 µM; hits give high values; 0% = ACh EC20, 100% = maximal ACh.
Muscarinic acetylcholine receptor M1 (Homo sapiens), sequence (P11229 whole entry, looked up): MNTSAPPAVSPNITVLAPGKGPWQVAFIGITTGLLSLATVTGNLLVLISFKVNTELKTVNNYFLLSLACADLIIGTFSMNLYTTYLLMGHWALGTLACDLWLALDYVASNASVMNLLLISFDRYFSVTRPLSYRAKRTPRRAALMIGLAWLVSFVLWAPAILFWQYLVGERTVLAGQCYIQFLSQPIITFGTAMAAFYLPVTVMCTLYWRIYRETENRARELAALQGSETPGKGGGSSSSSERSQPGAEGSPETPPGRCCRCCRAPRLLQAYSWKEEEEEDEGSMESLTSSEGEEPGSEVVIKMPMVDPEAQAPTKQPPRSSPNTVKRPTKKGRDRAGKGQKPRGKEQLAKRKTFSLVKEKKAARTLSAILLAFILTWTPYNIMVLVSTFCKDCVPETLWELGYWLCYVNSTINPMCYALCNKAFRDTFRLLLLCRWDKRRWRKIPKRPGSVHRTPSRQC
Regarding `C=Cn1c(C(=O)O)ccc1-c1ccc(OC)cc1`, the activation is -16.6%.

As to `O=C(NCc1cccnc1)C12CC3CC(CC(C3)C1)C2`, the activation was 22.9%. The result for `COc1cc(NC(=S)N2CCCC(C)C2)c(OC)cc1Cl` (stereo not drawn) reads 4.79%; that for `CCCC(=O)N1CCC1(C)C(=O)NCc1ccc(SC)cc1` (stereo not drawn), 3.92%. Regarding `COc1ccccc1C(=O)Nc1nc2nc(-c3ccccc3)cc(=O)n2[nH]1`, the activation was 10.9%. With `COc1ccc(CCNC(=O)C2CCCN(Cc3nc(-c4cccc(Cl)c4)oc3C)C2)cc1OC` (stereo not drawn), the activation is 4.43%. The result for `Cc1ccc(N2CC(C(=O)Nc3cc(Cl)ccc3-n3cncn3)CC2=O)cc1` (stereo not drawn) reads 8.82%; that for `Cc1ccccc1CSCCNC(=O)c1ccc(Cl)c(S(=O)(=O)N2CCOCC2)c1`, -5.71%. The value for `O=C(C(NS(=O)(=O)c1cccc2nsnc12)c1ccccc1)N1CCN(c2ccccn2)CC1` (stereo not drawn) was -10.2%. The result for `Cc1ccc(-c2noc(C3CCCN(C(=O)c4cccc(Cl)c4)C3)n2)o1` (stereo not drawn) reads 28.6% (active). Consider `O=C(Nc1ccc(S(=O)(=O)Nc2ncccn2)cc1)c1cncc(Br)c1`, for which the activation was 0.19%. Take `CCCn1c(=O)c2c(C(F)(F)F)cc(-c3cccs3)nc2n(CCC)c1=O`: the activation was 1.78%. The result for `CN1/C(=C\C=C2\N=C(c3ccc(F)cc3)OC2=O)C(C)(C)c2ccccc21` reads -5.26%; that for `COc1ccc(-n2nc3c(c2NC(=O)c2ccc(N4C(=O)CCC4=O)cc2)CSC3)cc1`, 1.99%. The value for `CC(C)Cn1cnc2c1c(=O)n(CC(=O)NN)c(=O)n2Cc1ccccc1` was 4.53%; that for `Nc1nnnn1/N=C/c1cccc(Br)c1` was 11.8%. The result for `CN=C1SC(C(=O)O)CC(=O)N1C` (stereo not drawn) reads 7.37%; that for `O=C(CCc1ccccc1)Nc1ccnn1C1CCN(Cc2ccc(OCCO)cc2)CC1`, -2.48%; that for `O=C(NCc1ccccc1Cl)C1CCN(S(=O)(=O)N2CCOCC2)CC1`, -0.4%. On to `Cc1ccc(N2C(=O)c3ccccc3C2(O)c2ncc[nH]2)cc1` (stereo not drawn), for which the activation is 8.87%. The result for `COc1cc(C(=O)N(C)Cc2cccc(OC)c2OC)ccc1OCC(=O)Nc1cccc(C(F)(F)F)c1` reads -5.88%; that for `Cc1ccc(-c2csc(N3CCN(c4cc5c(cc4Cl)nc(-c4ccncc4)n5CCOCCO)CC3)n2)cc1`, 21.4%; that for `CCOC(=O)C1(Cc2cccc(OC)c2)CCCN(S(=O)(=O)c2cccnc2)C1` (stereo not drawn), 6.27%. On to `O=C(NCc1ccc(Cl)cc1)c1cc(=O)nc2sc(-c3ccccc3)nn12`, for which the activation is -4.02%. The result for `O=C(NNS(=O)(=O)c1c(F)cc(F)c(Cl)c1F)C12CC3CC(CC(C3)C1)C2` reads -10.7%.

Consider `COc1ccc(S(=O)(=O)N2CCN(C(=O)c3cc(C)oc3C)CC2)cc1`, for which the activation was 10.8%.

With `CC(C)c1ccc2c(c1)c(SC(C)(C)C)c(CC(C)(C)C(=O)O)n2Cc1ccc(Cl)cc1`, the activation was -0.45%.

As to `CN(C)CCN(Cc1ccccc1)S(=O)(=O)c1csc(C(N)=O)c1`, the activation was 10.5%.

For the molecule `O=C(NCc1csc(-c2cccs2)n1)C1CC1`, the activation is 9.22%. The value for `O=C(Cn1nc(Cc2cccnc2)c2ccccc2c1=O)NCC1COc2ccccc2O1` (stereo not drawn) was 9.27%; that for `Cc1ccc(S(=O)(=O)N2CCOCC2)cc1NC(=O)CSc1nnc(N)s1` was 3.59%; that for `COc1cccc(Cn2cnc3c([N+](=O)[O-])c(C)c(C)cc32)c1` was -0.11%. The value for `O=C(O)C1CCN1C1CCCCC1` (stereo not drawn) was 3.48%.

Turning to `O=c1[nH]c2ccc(S(=O)(=O)N3CCCC3)cc2[nH]1`, the activation was 2.57%. The result for `Cc1nc2ccc(NC(=O)c3cccc(S(=O)(=O)N4CCOCC4)c3)cc2s1` reads 3.59%; that for `CCCc1cc(=O)n2[nH]c(C)c(-c3ccc(Cl)cc3)c2n1`, 12.2%; that for `COCCCNC(=O)C1CC(=O)N(c2ccc(C)cc2)C1` (stereo not drawn), 1.45%. The value for `ONC(=Nc1ccccc1)c1ccccc1Cl` was 2.82%; that for `CC(C)c1nc2ccc(C(=O)O)cc2[nH]1` was 31.2% (active); that for `CCOC(=O)N1CCN(c2c(NCCCN3CCCC(C)C3)c(=O)c2=O)CC1` (stereo not drawn) was 5.95%. `CCOc1ccc(-c2cc(C(=O)N/N=C/c3ccc(O)cc3)c3ccccc3n2)cc1`: the activation is 9.09%. Regarding `Cc1cccc2c1N(CCOc1ccccc1)C(=O)C2=O`, the activation was 8.27%.

As for `CC1CC(=O)Nc2ccccc2N1C(=O)COc1ccc2cc(Br)ccc2c1` (stereo not drawn), the activation was 12.5%. The result for `CN(CC(=O)Nc1cccc(F)c1)C(=O)CC1CCCC1` reads 29.7% (active). The value for `CC(=O)NC(Cc1ccc(F)c(F)c1)C(=O)NC1CCN(c2nnnn2-c2ccccc2)CC1` (stereo not drawn) was 1.64%; that for `CCOP(=O)(OCC)C(Nc1ccc([N+](=O)[O-])cc1)c1ccc(Cl)cc1` (stereo not drawn) was -2.85%; that for `CC(=O)c1cccc(NC(=O)C2CCCN2S(=O)(=O)c2cccc3nsnc23)c1` (stereo not drawn) was -0.71%. The result for `Nc1ncnc2c1ncn2[C@@H]1O[C@H](CNC(=O)[C@H](N)Cc2cccnc2)[C@@H](O)[C@H]1O` reads 2.46%; that for `O=C1Nc2ccc(Br)cc2/C1=N/N=C/C1=C(N2CCOCC2)C(=C\c2ccccc2)/CC1`, 19.2% (active); that for `COc1ccc(C(=O)NCC2CCCN2S(=O)(=O)c2cccs2)cc1OC` (stereo not drawn), 6.88%. Take `CC(OC(=O)c1ccccc1OCc1ccc(Cl)cc1)C(N)=O` (stereo not drawn): the activation is -0.86%. The value for `O=C(CN1C(=O)C2C3C=CC(C3)C2C1=O)NCC1COc2ccccc2O1` (stereo not drawn) was 19.5% (active); that for `COCCNC(=O)NC(=O)COC(=O)C1(c2ccc(Cl)cc2)CC1` was -0.78%; that for `CCn1c(CN2C(=O)CSc3ccccc32)n[nH]c1=S` was -0.34%. The result for `CCc1c(C)nc2ncnn2c1N1CCC(C(=O)NCc2ccc3c(c2)OCO3)CC1` reads 5.91%; that for `CCC(=O)N1CCCC1(C)C(=O)Nc1ccc2c(c1)CCN2C(C)=O` (stereo not drawn), 8.84%. The result for `COCCNC(=S)N(CCc1c(C)[nH]c2ccc(C)cc12)Cc1cccnc1` reads 9.1%; that for `O=C(Nc1ccc(F)cc1F)N1CCCN(CCOc2ccccc2)CC1`, 5.19%.
